Legend:
Assay in all cases: PBM; 200 nM protein, PBS
Details in all cases: dsDNA, one strand shown
NKX2-5 [1] = target: NKX2-5 (Homo sapiens, UniProt P52952 125-210, R139K)
NKX2-5 [2] = target: NKX2-5 (Homo sapiens, UniProt P52952 125-210)
HOXD13 [3] = target: HOXD13 (Homo sapiens, UniProt P35453 263-343, T313R)
HOXD13 [4] = target: HOXD13 (Homo sapiens, UniProt P35453 263-343)
HOXD13 [5] = target: HOXD13 (Homo sapiens, UniProt P35453 263-343, T313A)
NKX3-2 [6] = target: NKX3-2 (Homo sapiens, UniProt P78367 192-278, P234S)
NKX3-2 [7] = target: NKX3-2 (Homo sapiens, UniProt P78367 192-278)
NKX3-2 (Homo sapiens, UniProt P78367 192-278), sequence (P78367 192-278): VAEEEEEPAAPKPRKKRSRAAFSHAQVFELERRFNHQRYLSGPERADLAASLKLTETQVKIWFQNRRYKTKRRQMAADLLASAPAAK

NKX2-5 (Homo sapiens, UniProt P52952 125-210, R139K), sequence (P52952 125-210 R139K): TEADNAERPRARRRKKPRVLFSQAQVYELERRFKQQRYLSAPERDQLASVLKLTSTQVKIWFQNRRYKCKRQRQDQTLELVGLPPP
HOXD13 (Homo sapiens, UniProt P35453 263-343, T313R), sequence (P35453 263-343 T313R): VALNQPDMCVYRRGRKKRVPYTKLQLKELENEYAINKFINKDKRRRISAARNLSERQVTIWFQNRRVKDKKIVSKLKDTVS
HOXD13 (Homo sapiens, UniProt P35453 263-343), sequence (P35453 263-343): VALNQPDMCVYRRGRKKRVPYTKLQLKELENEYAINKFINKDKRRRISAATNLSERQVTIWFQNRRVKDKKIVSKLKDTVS
HOXD13 (Homo sapiens, UniProt P35453 263-343, T313A), sequence (P35453 263-343 T313A): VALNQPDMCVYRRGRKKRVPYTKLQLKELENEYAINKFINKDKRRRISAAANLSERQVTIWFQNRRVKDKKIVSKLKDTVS
NKX2-5 (Homo sapiens, UniProt P52952 125-210), sequence (P52952 125-210): as the sequence (P52952 125-210 R139K) above, with K15R counted along it
NKX3-2 (Homo sapiens, UniProt P78367 192-278, P234S), sequence (P78367 192-278 P234S): as the sequence (P78367 192-278) above, with P43S counted along it

AATAGTCT
binding signal (NKX2-5 [1]): 10.6 upbm affinity estimate (log intensity, higher = more binding, comparable within an allelic series) | binding signal (NKX2-5 [2]): 10.7 upbm affinity estimate (log intensity, higher = more binding, comparable within an allelic series)

ACCGCGGC
binding signal (NKX2-5 [1]): 8.83 upbm affinity estimate (log intensity, higher = more binding, comparable within an allelic series) | binding signal (NKX2-5 [2]): 8.84 upbm affinity estimate (log intensity, higher = more binding, comparable within an allelic series)

ACTAGTAC
binding signal (NKX2-5 [1]): 10.7 upbm affinity estimate (log intensity, higher = more binding, comparable within an allelic series) | binding signal (NKX2-5 [2]): 10.7 upbm affinity estimate (log intensity, higher = more binding, comparable within an allelic series)

ACTCTACT
binding signal (NKX2-5 [1]): 10.7 upbm affinity estimate (log intensity, higher = more binding, comparable within an allelic series) | binding signal (NKX2-5 [2]): 10.8 upbm affinity estimate (log intensity, higher = more binding, comparable within an allelic series)

CCCGTCAG
binding signal (NKX2-5 [1]): 9.01 upbm affinity estimate (log intensity, higher = more binding, comparable within an allelic series) | binding signal (NKX2-5 [2]): 9.04 upbm affinity estimate (log intensity, higher = more binding, comparable within an allelic series)

GCAAAGTA
binding signal (NKX2-5 [1]): 10.7 upbm affinity estimate (log intensity, higher = more binding, comparable within an allelic series) | binding signal (NKX2-5 [2]): 10.8 upbm affinity estimate (log intensity, higher = more binding, comparable within an allelic series)

CCGGAGAC
binding signal (NKX2-5 [1]): 8.74 upbm affinity estimate (log intensity, higher = more binding, comparable within an allelic series) | binding signal (NKX2-5 [2]): 8.76 upbm affinity estimate (log intensity, higher = more binding, comparable within an allelic series)

CCCTGGGC
binding signal (NKX2-5 [1]): 8.86 upbm affinity estimate (log intensity, higher = more binding, comparable within an allelic series) | binding signal (NKX2-5 [2]): 8.96 upbm affinity estimate (log intensity, higher = more binding, comparable within an allelic series)

TAATTATA
binding signal (HOXD13 [3]): 10.7 upbm affinity estimate (log intensity, higher = more binding, comparable within an allelic series)

AGTGCCTA
binding signal (NKX2-5 [1]): 11.2 upbm affinity estimate (log intensity, higher = more binding, comparable within an allelic series) | binding signal (NKX2-5 [2]): 11.1 upbm affinity estimate (log intensity, higher = more binding, comparable within an allelic series)

CGGGTGGC
binding signal (NKX2-5 [1]): 8.45 upbm affinity estimate (log intensity, higher = more binding, comparable within an allelic series) | binding signal (NKX2-5 [2]): 8.57 upbm affinity estimate (log intensity, higher = more binding, comparable within an allelic series)

GCCCTCTA
binding signal (NKX2-5 [1]): 10.4 upbm affinity estimate (log intensity, higher = more binding, comparable within an allelic series) | binding signal (NKX2-5 [2]): 10.5 upbm affinity estimate (log intensity, higher = more binding, comparable within an allelic series)

CCTGGGCA
binding signal (NKX2-5 [1]): 8.92 upbm affinity estimate (log intensity, higher = more binding, comparable within an allelic series) | binding signal (NKX2-5 [2]): 9.12 upbm affinity estimate (log intensity, higher = more binding, comparable within an allelic series)

CTAATTAA
binding signal (HOXD13 [3]): 10.8 upbm affinity estimate (log intensity, higher = more binding, comparable within an allelic series) | binding signal (HOXD13 [4]): 11.8 upbm affinity estimate (log intensity, higher = more binding, comparable within an allelic series) | binding signal (HOXD13 [5]): 11.6 upbm affinity estimate (log intensity, higher = more binding, comparable within an allelic series)

ATTAATTG
binding signal (HOXD13 [3]): 10.7 upbm affinity estimate (log intensity, higher = more binding, comparable within an allelic series)

CGACACTC
binding signal (NKX2-5 [1]): 10.6 upbm affinity estimate (log intensity, higher = more binding, comparable within an allelic series) | binding signal (NKX2-5 [2]): 10.5 upbm affinity estimate (log intensity, higher = more binding, comparable within an allelic series)

TAATTAAA
binding signal (HOXD13 [3]): 10.8 upbm affinity estimate (log intensity, higher = more binding, comparable within an allelic series) | binding signal (HOXD13 [4]): 11.8 upbm affinity estimate (log intensity, higher = more binding, comparable within an allelic series) | binding signal (HOXD13 [5]): 11.7 upbm affinity estimate (log intensity, higher = more binding, comparable within an allelic series)

AGTACTCG
binding signal (NKX2-5 [1]): 11.5 upbm affinity estimate (log intensity, higher = more binding, comparable within an allelic series) | binding signal (NKX2-5 [2]): 11.3 upbm affinity estimate (log intensity, higher = more binding, comparable within an allelic series)

ACACTCTG
binding signal (NKX2-5 [1]): 10.6 upbm affinity estimate (log intensity, higher = more binding, comparable within an allelic series) | binding signal (NKX2-5 [2]): 10.5 upbm affinity estimate (log intensity, higher = more binding, comparable within an allelic series)

CCCCAACG
binding signal (NKX2-5 [1]): 8.6 upbm affinity estimate (log intensity, higher = more binding, comparable within an allelic series) | binding signal (NKX2-5 [2]): 8.67 upbm affinity estimate (log intensity, higher = more binding, comparable within an allelic series)

ACTTATCG
binding signal (NKX2-5 [1]): 11.2 upbm affinity estimate (log intensity, higher = more binding, comparable within an allelic series) | binding signal (NKX2-5 [2]): 11.2 upbm affinity estimate (log intensity, higher = more binding, comparable within an allelic series)

CGGACCCC
binding signal (NKX2-5 [1]): 9.12 upbm affinity estimate (log intensity, higher = more binding, comparable within an allelic series) | binding signal (NKX2-5 [2]): 9.03 upbm affinity estimate (log intensity, higher = more binding, comparable within an allelic series)

CCTGGCAG
binding signal (NKX2-5 [1]): 8.78 upbm affinity estimate (log intensity, higher = more binding, comparable within an allelic series) | binding signal (NKX2-5 [2]): 8.78 upbm affinity estimate (log intensity, higher = more binding, comparable within an allelic series)

GGTAATTA
binding signal (NKX3-2 [6]): 11.7 upbm affinity estimate (log intensity, higher = more binding, comparable within an allelic series) | binding signal (NKX3-2 [7]): 11.7 upbm affinity estimate (log intensity, higher = more binding, comparable within an allelic series)

GTTAATTA
binding signal (HOXD13 [3]): 10.7 upbm affinity estimate (log intensity, higher = more binding, comparable within an allelic series) | binding signal (HOXD13 [5]): 11.6 upbm affinity estimate (log intensity, higher = more binding, comparable within an allelic series)

TCTGCAGA
binding signal (NKX2-5 [1]): 9.09 upbm affinity estimate (log intensity, higher = more binding, comparable within an allelic series) | binding signal (NKX2-5 [2]): 9.04 upbm affinity estimate (log intensity, higher = more binding, comparable within an allelic series)

ATTAATTA
binding signal (HOXD13 [3]): 10.8 upbm affinity estimate (log intensity, higher = more binding, comparable within an allelic series) | binding signal (HOXD13 [4]): 11.8 upbm affinity estimate (log intensity, higher = more binding, comparable within an allelic series) | binding signal (HOXD13 [5]): 11.6 upbm affinity estimate (log intensity, higher = more binding, comparable within an allelic series)

AGGCGAGC
binding signal (NKX2-5 [1]): 9.02 upbm affinity estimate (log intensity, higher = more binding, comparable within an allelic series) | binding signal (NKX2-5 [2]): 8.95 upbm affinity estimate (log intensity, higher = more binding, comparable within an allelic series)

ATTAATGA
binding signal (HOXD13 [3]): 10.7 upbm affinity estimate (log intensity, higher = more binding, comparable within an allelic series) | binding signal (HOXD13 [4]): 11.9 upbm affinity estimate (log intensity, higher = more binding, comparable within an allelic series) | binding signal (HOXD13 [5]): 11.7 upbm affinity estimate (log intensity, higher = more binding, comparable within an allelic series)

AATTAATA
binding signal (HOXD13 [3]): 10.9 upbm affinity estimate (log intensity, higher = more binding, comparable within an allelic series) | binding signal (HOXD13 [4]): 11.7 upbm affinity estimate (log intensity, higher = more binding, comparable within an allelic series) | binding signal (HOXD13 [5]): 11.7 upbm affinity estimate (log intensity, higher = more binding, comparable within an allelic series)

Reference: paper PMC11006913
